This is part of a sample that, as a whole, favours compounds with a hit. Of some 79,000 tested, about 15% had one in any assay. A number with no mark means an inactive call. The source made the active and inactive calls. Cut-off read from the data, not from the text of the source: active = growth inhibition above about 70%; inactive = the rest.

The text below walks through data of PubChem BioAssay (NCI).

Assay [1] can be described thus: NCI Yeast Anticancer Drug Screen. Data for the rad50 strain (AID 155).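 Note: 0% = growth of vehicle-only cultures of the same strain.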 The note with it: S. cerevisiae rad50 strain growth inhibition; at 50.0 µM; active compounds read high. The gist of the method: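 Vehicle-treated cultures provide the reference for the growth inhibition reported for compound-exposed, repair-deficient yeast.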
Assay [2] is described as follows: NCI Yeast Anticancer Drug Screen. Data for the mec2-1 strain (AID 157). The note with it: S. cerevisiae mec2-1 strain, at 50.0 µM, active compounds read high. The gist of the method:
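Using mec2-1 yeast: add compound, measure growth, express inhibition versus vehicle-treated cultures.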

The nature of assay [3]: NCI Yeast Anticancer Drug Screen. Data for the sgs1 mgt1 strain (AID 161).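 Note: 0% = growth of cultures given vehicle only.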 The note with it: S. cerevisiae sgs1 mgt1 strain, at 50.0 µM, active compounds read high. An outline of the steps:
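Growth of a repair-deficient yeast mutant was monitored after compound treatment and expressed as inhibition relative to vehicle-treated cultures.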

Assay [4] in a line: NCI Yeast Anticancer Drug Screen. Data for the cln2 rad14 strain (AID 165).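 Note: 0% = growth equal to vehicle treated cultures.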 The note with it: S. cerevisiae cln2 rad14 strain, at 50.0 µM, active compounds read high. An outline of the steps:
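Yeast strain cln2 rad14, bearing defects in cell cycle control and DNA repair, serves as the test system; values reflect growth inhibition compared with vehicle.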

Assay [5] is described as follows: NCI Yeast Anticancer Drug Screen. Data for the bub3 strain (AID 167). The note with it: S. cerevisiae bub3 mutant strain, at 50.0 µM, active compounds read high. The gist of the method: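 Mutant yeast screening strain plus compound; vehicle-treated cultures serve as the 0% inhibition reference.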
Assay [6] can be described thus: NCI Yeast Anticancer Drug Screen. Data for the mlh1 rad18 strain (AID 175). Conditions: S. cerevisiae mlh1 rad18 strain growth inhibition; at 50.0 µM; active compounds read high. The gist of the method:
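Steps: expose repair-defective yeast to compound; measure growth; express inhibition against vehicle-treated controls.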

Take `CN(C)S(=O)(=O)C=C(c1ccccc1)c1ccccc1`: the growth inhibition is 1.25% in assay [1]; 4.1% in assay [2]; 17.4% in assay [3]; -5.1% in assay [4]; 15.3% in assay [5]; -0.2% in assay [6].

Turning to `CCCCOC(=O)CNC(=O)OC/C=C/C#CC#C/C=C/COC(=O)NCC(=O)OCCCC`, the growth inhibition is -20.2% in assay [1]; -35.8% in assay [2]; -24.4% in assay [3]; -17.9% in assay [4]; 0.3% in assay [5]; -19.9% in assay [6].

Consider `COC(=O)C12C3C4C1C1C2C3C41C(=O)N(C(C)C)C(C)C` (stereo not given), for which the growth inhibition in assay [1] is 7.75%; in assay [2] it was -1.45%; in assay [3], -3.4%; in assay [4] it was -3.55%; in assay [5], 3.5%; in assay [6], -14%.

`C1CCCCCc2c(-c3n[nH]c4c3CCCCCCCCCC4)n[nH]c2CCCC1`: the growth inhibition was -8.1% in assay [1]; -1.45% in assay [2]; -8.2% in assay [3]; 7.9% in assay [4]; 2.75% in assay [5]; 43.8% in assay [6].

For the compound `CCOC(=O)c1c(NNc2ccccc2)nc2ccccc2c1-c1ccccc1`, the growth inhibition in assay [1] was 25.1%; in assay [2] it was -2.05%; in assay [3], 11.1%; in assay [4] it was 22.4%; in assay [5], -10.3%; in assay [6] it was -1.7%.

In the case of `BrCCC[n+]1ccc2ccccc2c1-c1nccc2ccccc12`, the growth inhibition in assay [1] was 50.7%; in assay [2], 16.1%; in assay [3] it was 54.2%; in assay [4], 33.2%; in assay [5] it was 5.05%; in assay [6] it was 49.5%.

Consider `CC(=O)c1c(C)[nH]c(C(=O)O)c1C`, for which the growth inhibition was 24.7% in assay [1]; 4.3% in assay [2]; 8.75% in assay [3]; -14.4% in assay [4]; 5.35% in assay [5]; 16.6% in assay [6].

Turning to `Cc1c2ccnc(C#N)c2c(C)c2c1[nH]c1ccccc12`, the growth inhibition in assay [1] is -19.8%; in assay [2] it was 3%; in assay [3], -16.9%; in assay [4] it was -13.3%; in assay [5] it was 12.8%; in assay [6], 7.5%.

For the compound `O=c1[nH]c(=S)[nH]c2c1CCC2`, the growth inhibition in assay [1] was 6%; in assay [2] it was 25.4%; in assay [3], 44.2%; in assay [4] it was 21.4%; in assay [5] it was 35.2%; in assay [6], 24.1%.

`NC(=O)NC1=NCCC(=O)N1CCc1c[nH]c2ccccc12`: the growth inhibition in assay [1] is 51.3%; in assay [2] it was 75.9% (active); in assay [3] it was 84.2% (active); in assay [4], 78.5% (active); in assay [5] it was 77.7% (active); in assay [6], 88% (active).

As to `CCCCCCCCCCCCCCCCCC(=O)N/N=C/c1ccccc1`, the growth inhibition in assay [1] was 1%; in assay [2] it was -2.8%; in assay [3], 12%; in assay [4] it was 2.95%; in assay [5] it was -1.5%; in assay [6], -5.55%.

Regarding `COC(=O)/C(=C\SCc1ccccc1)NC(C)=O`, the growth inhibition was 0.45% in assay [1]; 6.7% in assay [2]; -1.55% in assay [3]; -7.7% in assay [4]; -24.2% in assay [5]; -20.8% in assay [6].

As to `CN(C)CCC(=O)C(=Cc1ccc(O)cc1)C(=O)CCN(C)C`, the growth inhibition is -35.2% in assay [1]; -38.1% in assay [2]; -2.4% in assay [3]; -3.5% in assay [4]; 7.1% in assay [5]; -39.5% in assay [6].

Regarding `Cn1ncc2c(=O)[nH]c(=S)[nH]c21`, the growth inhibition is -9.6% in assay [1]; -4.4% in assay [2]; -5.65% in assay [3]; -32.1% in assay [4]; -2.3% in assay [5]; 3.6% in assay [6].

Turning to `O=C1c2cccnc2C(=O)C2CC3=C(CCCC3)CC12` (stereo not given), the growth inhibition is 97.9% (active) in assay [1]; 97.4% (active) in assay [2]; 96.9% (active) in assay [3]; 88.2% (active) in assay [4]; 97.4% (active) in assay [5]; 98.5% (active) in assay [6].

For `CC1(N)CCC(C(C)(C)N)CC1` (stereo not given), the growth inhibition in assay [1] is 28.1%; in assay [2], -8.75%; in assay [3], 10.8%; in assay [4], -30.3%; in assay [5], 2.35%; in assay [6], 8.8%.

As for `Cc1cccc(C(=O)c2ccccc2)c1C(=O)O`, the growth inhibition in assay [1] was 10.7%; in assay [2] it was 2.45%; in assay [3], 4.55%; in assay [4] it was 2.45%; in assay [5], -9.25%; in assay [6], 2.15%.

Take `COC(=O)C(=NNc1ccccc1[N+](=O)[O-])C(=O)OC`: the growth inhibition was 15.9% in assay [1]; 5% in assay [2]; 23.1% in assay [3]; 33.8% in assay [4]; 19.8% in assay [5]; -2.6% in assay [6].

For the compound `CCOC(=O)c1c(Cl)c(CC)c(Cl)n2c1nc1ccccc12`, the growth inhibition in assay [1] is -12.7%; in assay [2], -7.45%; in assay [3], 14.8%; in assay [4], -9.6%; in assay [5], -2.8%; in assay [6], 4.05%.

In the case of `C/C(=C\Cc1cc(O)c(C)cc1O)CC/C=C(\C)Cc1cc(C)co1`, the growth inhibition is -14.9% in assay [1]; -19.7% in assay [2]; -35.5% in assay [3]; 17.9% in assay [4]; -1.3% in assay [5]; -8.75% in assay [6].
